# Test results reported in PubChem BioAssay (Tox21).
# Inconclusive results are not listed. A call without a number means that no potency is given here. Unmarked numbers belong to inactive results. The source made the active and inactive calls. Unless noted, the call rests on the fitted dose curve; in most records, active means well fitted curve in the direction sought with a large enough effect in the repeat runs; inconclusive means weak or mixed curves; inactive means no such curve, though single readings can be large; an effect the other way counts as inactive or inconclusive.
# Key:
# [1] = system: thyroid hormone receptor (rat, GH3 cells); assay: qHTS assay to identify small molecule agonists of the thyroid receptor (TR) signaling pathway (AID 743066; calls by dose curve)
# [2] = molecular target: Estrogen receptor (Homo sapiens) (UniProt P03372); assay: qHTS assay to identify small molecule antagonists of the estrogen receptor alpha (ER-alpha) signaling pathway (AID 743069; active means well fitted curve in the direction sought with a large enough effect in the signal ratio in the repeat runs, not every such curve was filed as active; the % refers to the signal ratio)
# Summary of the method: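 A 17beta-estradiol challenge was applied right after compound transfer to ER-alpha-UAS-bla HEK293 cells previously kept in charcoal-stripped serum. Plates stood 18 hr at 37C and 5% CO2; fluorescence was read following 2 hr FRET substrate loading at room temperature.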
# [3] = qHTS assay to identify small molecule antagonists of the estrogen receptor alpha (ER-alpha) signaling pathway - cell viability counter screen (AID 743074; calls by dose curve;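 further: HEK293 cells carrying ER-alpha-UAS-bla reporter stimulated with 17beta-estradiol; nearly all actives have a fitted effect of over 45% in size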)
# [4] = molecular target: Estrogen receptor (Homo sapiens) (UniProt P03372); assay: qHTS assay to identify small molecule agonists of the estrogen receptor alpha (ER-alpha) signaling pathway (AID 743075; calls by dose curve;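 further: HEK293 GripTite cells with ER-alpha and UAS-driven beta-lactamase reporter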)
# [5] = molecular target: Estrogen receptor (Homo sapiens) (UniProt P03372); assay: qHTS assay to identify small molecule agonists of the estrogen receptor alpha (ER-alpha) signaling pathway using the BG1 cell line (AID 743079); further: nearly all actives have a fitted effect of over 20% in size; further: potency means the concentration at half of the fitted maximal effect
# [6] = qHTS assay to identify small molecule antagonists of the estrogen receptor alpha (ER-alpha) signaling pathway using the BG1 cell line (AID 743080; calls by dose curve;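 further: BG1 cells stimulated with 17beta-estradiol alongside compound; series mostly up to about 70 µM; nearly all actives have a fitted effect of over 25% in size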)
# Summary of the method: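 Seeding, 24 h rest, compound transfer from DMSO, 17beta-estradiol addition, 21.5 h incubation, CellTiter-Fluor (30 min, 37 C), then ONE-Glo (30 min, room temperature): this sequence was run on BG1-Luc-4E2 reporter cells.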
# [7] = qHTS assay to identify small molecule antagonists of the estrogen receptor alpha (ER-alpha) signaling pathway using the BG1 cell line - cell viability counter screen (AID 743081);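 further: compound given together with 17beta-estradiol as the ER stimulus; series mostly up to about 70 µM; nearly all actives have a fitted effect of over 45% in size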
# Aromatase (Homo sapiens) = Aromatase (Homo sapiens) (UniProt P11511); assay: qHTS assay to identify aromatase inhibitors (AID 743083); further: series mostly up to about 70 µM; nearly all actives have a fitted effect of over 55% in size
# [8] = qHTS assay to identify aromatase inhibitors - cell viability counter screen (AID 743084);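 further: cells stimulated with testosterone during compound exposure; nearly all actives have a fitted effect of over 55% in size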
# [9] = molecular target: Aryl hydrocarbon receptor (Homo sapiens) (UniProt P35869); assay: qHTS assay to identify small molecule that activate the aryl hydrocarbon receptor (AhR) signaling pathway (AID 743085);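 further: HG2L7.5c1 human HepG2 liver cells with stably integrated DRE-driven firefly reporter; series mostly up to about 70 µM; nearly all actives have a fitted effect of over 15% in size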
# Summary of the method: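 Stably transfected human liver carcinoma cells (HG2L7.5c1; 20 DRE-firefly luciferase) were incubated 5 h, dosed, and kept 24 h at 37C. Agonism was scored from increased luciferase luminescence.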
# [10] = qHTS assay to identify small molecule that activate the aryl hydrocarbon receptor (AhR) signaling pathway - cell viability counter screen (AID 743086);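 further: HepG2 liver cells carrying the AhR DRE luciferase reporter; series mostly up to about 70 µM; nearly all actives have a fitted effect of over 45% in size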
# Summary of the method: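 HepG2-AhR-luc (HG2L7.5c1) cells, 4000/well, were preincubated 5 h at 37C, exposed to compound in qHTS format for 24 hr at 37C, then given CellTiter-Fluor for 30 min; viability was read as fluorescence in the reporter wells.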
# [11] = molecular target: Peroxisome proliferator-activated receptor gamma (Homo sapiens) (UniProt P37231); assay: qHTS assay to identify small molecule antagonists of the peroxisome proliferator-activated receptor gamma (PPARg) signaling pathway (AID 743191; calls by dose curve; further: series mostly up to about 63 µM; nearly all actives have a fitted effect of over 30% in size)
# Summary of the method: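 GeneBLAzer PPARg UAS-bla HEK293H cells carrying a UAS-driven beta-lactamase reporter were plated at 3000 cells/well, preincubated 5 h at 37C, then given compound for 17 h at 37C; LiveBLAzer B/G FRET substrate was read after 1 h at room temperature.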
# [12] = qHTS assay to identify small molecule antagonists of the peroxisome proliferator-activated receptor gamma (PPARg) signaling pathway - cell viability counter screen (AID 743194); further: nearly all actives have a fitted effect of over 55% in size
# Summary of the method: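 PPARg-UAS-bla HEK293H cells were plated, rested 5 h at 37 C, then treated with compounds plus rosiglitazone (50 nM final) for 17 h at 37 C; viability was then read by CellTiter-Glo luminescence after 30 min at room temperature.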
# [13] = qHTS assay for small molecule agonists of the antioxidant response element (ARE) signaling pathway - cell viability counter screen (AID 743203; calls by dose curve; further: nearly all actives have a fitted effect of over 55% in size)
# Summary of the method: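 Luminescence read-out (CellTiter-Glo, 30 min at room temperature) measured cell viability in the same wells as the ARE beta-lactamase reporter. HepG2 ARE-bla cells were treated with compounds for 16 hrs at 37C/5% CO2.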
# [14] = qHTS assay for small molecule activators of the heat shock response signaling pathway - cell viability counter screen (AID 743209); further: nearly all actives have a fitted effect of over 50% in size
# Summary of the method: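 HSE-bla HeLa; 1500 cells/well; overnight 37 C, 5% CO2; compound 5 h 37 C; LiveBLAzer B/G substrate 2.5 h RT; CellTiter-Glo 30 min RT; luminescence.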
# [15] = qHTS assay for small molecule activators of the heat shock response signaling pathway (AID 743210; active means well fitted activation curve with a large enough effect in the signal ratio in the repeat runs, with a control signal flat, not every such curve was filed as active; the % refers to the signal ratio; further: series mostly up to about 63 µM)
# Summary of the method: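 Heat shock element–beta-lactamase HeLa reporter cells; qHTS with compounds for 5 h at 37 C; detection by FRET substrate fluorescence after 2.5 h at RT.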
# [16] = qHTS assay to identify small molecule agonists of the peroxisome proliferator-activated receptor delta (PPARd) signaling pathway - cell viability counter screen (AID 743211); further: nearly all actives have a fitted effect of over 55% in size
# Summary of the method: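 In the same wells used for beta-lactamase reporter measurement, cytotoxicity is scored by CellTiter-Glo. HEK293H PPARd-bla cells receive compound for 17 h at 37C following a 5 h settling period.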
# [17] = molecular target: Peroxisome proliferator-activated receptor delta (Homo sapiens) (UniProt Q03181); assay: qHTS assay to identify small molecule agonists of the peroxisome proliferator-activated receptor delta (PPARd) signaling pathway (AID 743212; calls by dose curve)
# Summary of the method: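 Beta-lactamase reporter read by fluorescence (LiveBLAzer B/G FRET, 2 h, room temperature). Test agents, in DMSO, incubated at 37 C with PPARd-bla HEK293H cells.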
# [18] = molecular target: Peroxisome proliferator-activated receptor gamma (Homo sapiens) (UniProt P37231); assay: qHTS assay to identify small molecule agonists of the peroxisome proliferator-activated receptor gamma (PPARg) signaling pathway (AID 743094; active means well fitted activation curve with a large enough effect in the signal ratio in the repeat runs, not every such curve was filed as active; the % refers to the signal ratio)
# Summary of the method: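 HEK293H PPARg-bla cells, 5 h settle at 37C/5% CO2; compound (DMSO) 17 h, 37C; B/G FRET substrate 1 h RT; fluorescence intensity read-out. qHTS format.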
# [19] = qHTS assay for small molecule agonists of the antioxidant response element (ARE) signaling pathway (AID 743202; active means well fitted activation curve with a large enough effect in the signal ratio in the repeat runs, not every such curve was filed as active; the % refers to the signal ratio)
# Summary of the method: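 Following a 16 h, 37 C exposure of reporter HepG2 cells (ARE-driven beta-lactamase, 2,000 cells/well) to compounds, FRET substrate was applied for 2 h at room temperature and fluorescence intensity recorded.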
# Chain of Peroxisome proliferator-activated receptor gamma (Homo sapiens) (P37231 whole entry, looked up): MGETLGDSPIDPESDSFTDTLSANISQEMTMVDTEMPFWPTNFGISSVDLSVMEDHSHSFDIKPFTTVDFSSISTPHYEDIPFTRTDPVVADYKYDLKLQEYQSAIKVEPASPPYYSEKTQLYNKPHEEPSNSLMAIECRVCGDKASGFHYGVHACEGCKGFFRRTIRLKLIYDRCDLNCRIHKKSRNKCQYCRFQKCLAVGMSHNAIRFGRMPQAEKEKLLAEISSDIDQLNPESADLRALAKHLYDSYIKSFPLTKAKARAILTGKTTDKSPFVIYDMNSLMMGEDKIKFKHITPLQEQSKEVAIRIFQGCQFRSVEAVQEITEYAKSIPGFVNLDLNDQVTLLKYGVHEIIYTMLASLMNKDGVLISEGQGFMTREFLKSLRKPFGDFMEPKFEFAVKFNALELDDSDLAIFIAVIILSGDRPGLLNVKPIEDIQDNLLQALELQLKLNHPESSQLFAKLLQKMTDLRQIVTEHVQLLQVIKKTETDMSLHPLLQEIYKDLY
# Chain of Peroxisome proliferator-activated receptor delta (Homo sapiens) (Q03181 whole entry, looked up): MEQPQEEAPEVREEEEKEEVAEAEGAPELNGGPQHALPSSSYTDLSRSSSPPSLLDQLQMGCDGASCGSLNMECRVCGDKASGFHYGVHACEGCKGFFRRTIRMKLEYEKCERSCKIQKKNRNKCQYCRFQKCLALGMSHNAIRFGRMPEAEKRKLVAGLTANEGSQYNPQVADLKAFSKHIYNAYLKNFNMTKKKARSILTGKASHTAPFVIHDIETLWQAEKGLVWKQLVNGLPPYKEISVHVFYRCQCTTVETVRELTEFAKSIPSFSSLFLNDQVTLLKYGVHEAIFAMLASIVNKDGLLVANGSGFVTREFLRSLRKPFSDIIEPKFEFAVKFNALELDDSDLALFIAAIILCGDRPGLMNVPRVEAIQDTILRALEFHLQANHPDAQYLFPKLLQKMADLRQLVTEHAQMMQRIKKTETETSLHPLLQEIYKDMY
# Chain of Aryl hydrocarbon receptor (Homo sapiens) (P35869 whole entry, looked up): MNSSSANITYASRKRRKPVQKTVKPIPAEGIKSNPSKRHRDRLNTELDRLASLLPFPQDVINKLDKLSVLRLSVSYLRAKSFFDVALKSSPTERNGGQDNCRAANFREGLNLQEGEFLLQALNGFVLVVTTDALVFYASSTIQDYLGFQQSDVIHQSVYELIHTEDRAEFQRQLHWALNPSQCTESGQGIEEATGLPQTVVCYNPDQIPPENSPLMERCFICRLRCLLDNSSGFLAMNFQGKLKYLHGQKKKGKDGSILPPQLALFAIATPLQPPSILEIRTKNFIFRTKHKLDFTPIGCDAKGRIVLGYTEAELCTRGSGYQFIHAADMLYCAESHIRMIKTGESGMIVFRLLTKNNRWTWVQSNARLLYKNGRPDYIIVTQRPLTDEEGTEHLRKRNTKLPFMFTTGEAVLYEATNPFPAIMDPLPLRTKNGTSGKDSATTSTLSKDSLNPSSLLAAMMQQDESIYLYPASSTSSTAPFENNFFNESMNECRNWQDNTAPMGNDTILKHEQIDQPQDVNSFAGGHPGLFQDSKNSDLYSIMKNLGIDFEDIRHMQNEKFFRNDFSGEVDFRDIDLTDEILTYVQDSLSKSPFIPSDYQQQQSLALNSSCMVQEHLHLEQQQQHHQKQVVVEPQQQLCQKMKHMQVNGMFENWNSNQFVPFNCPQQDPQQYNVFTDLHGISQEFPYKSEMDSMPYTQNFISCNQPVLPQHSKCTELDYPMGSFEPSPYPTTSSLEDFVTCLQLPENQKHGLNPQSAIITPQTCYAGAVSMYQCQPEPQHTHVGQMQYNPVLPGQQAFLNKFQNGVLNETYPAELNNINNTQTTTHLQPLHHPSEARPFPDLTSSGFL
# Chain of Estrogen receptor (Homo sapiens) (P03372 whole entry, looked up): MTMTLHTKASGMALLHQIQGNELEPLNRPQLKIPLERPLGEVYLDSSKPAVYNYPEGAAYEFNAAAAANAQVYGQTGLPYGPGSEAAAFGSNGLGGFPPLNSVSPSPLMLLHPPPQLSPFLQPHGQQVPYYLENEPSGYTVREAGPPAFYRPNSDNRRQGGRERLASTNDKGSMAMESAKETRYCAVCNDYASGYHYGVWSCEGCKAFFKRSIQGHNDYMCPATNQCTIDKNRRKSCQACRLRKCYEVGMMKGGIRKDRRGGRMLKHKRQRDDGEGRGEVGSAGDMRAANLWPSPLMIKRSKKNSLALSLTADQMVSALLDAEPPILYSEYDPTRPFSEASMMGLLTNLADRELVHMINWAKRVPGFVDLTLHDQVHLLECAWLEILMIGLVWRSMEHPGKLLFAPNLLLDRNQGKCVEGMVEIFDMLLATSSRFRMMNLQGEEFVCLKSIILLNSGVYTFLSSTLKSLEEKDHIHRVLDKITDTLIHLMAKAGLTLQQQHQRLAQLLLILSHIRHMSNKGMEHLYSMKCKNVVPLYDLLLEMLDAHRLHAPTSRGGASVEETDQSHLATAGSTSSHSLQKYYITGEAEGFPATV
# Chain of Aromatase (Homo sapiens) (P11511 whole entry, looked up): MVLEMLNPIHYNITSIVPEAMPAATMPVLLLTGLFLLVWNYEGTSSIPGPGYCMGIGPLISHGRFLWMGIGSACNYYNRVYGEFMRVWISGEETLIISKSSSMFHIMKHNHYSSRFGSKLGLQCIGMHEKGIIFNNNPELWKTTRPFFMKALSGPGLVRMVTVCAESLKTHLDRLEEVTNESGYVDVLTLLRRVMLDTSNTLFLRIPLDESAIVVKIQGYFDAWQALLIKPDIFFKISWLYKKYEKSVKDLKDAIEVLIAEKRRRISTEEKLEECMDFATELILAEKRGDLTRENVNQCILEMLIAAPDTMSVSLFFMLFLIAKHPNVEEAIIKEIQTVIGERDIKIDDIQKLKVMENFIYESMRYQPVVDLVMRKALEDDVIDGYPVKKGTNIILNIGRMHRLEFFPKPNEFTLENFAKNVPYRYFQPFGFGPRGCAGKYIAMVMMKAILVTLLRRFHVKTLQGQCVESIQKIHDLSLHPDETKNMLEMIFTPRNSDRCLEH
Structure (SMILES),outcome [1],Potency [2],outcome [3],Potency [4],Potency [5],Potency [6],Potency [7],Potency (Aromatase (Homo sapiens)),Potency [8],Potency [9],Potency [10],Potency [11],Potency [12],Potency [13],outcome [14],outcome [15],Potency [16],Potency [17],Potency [18],Potency [19]
CCCCCCOC(=O)c1ccccc1,inactive,inactive,inactive,inactive,inactive,inactive,inactive,inactive,inactive,inactive,inactive,inactive,inactive,inactive,inactive,inactive,inactive,inactive,,
CCCOC(C)=O,inactive,inactive,inactive,inactive,inactive,inactive,inactive,inactive,inactive,inactive,inactive,inactive,inactive,inactive,inactive,inactive,,inactive,inactive,inactive
O=C1CCCN1CCO,inactive,inactive,inactive,inactive,inactive,inactive,inactive,inactive,inactive,inactive,inactive,inactive,inactive,inactive,inactive,,,,inactive,
CCCCCCCCCCCCCCCCN,inactive,inactive,inactive,inactive,inactive,inactive,inactive,inactive,inactive,inactive,inactive,,,inactive,inactive,inactive,,,inactive,inactive
O=Cc1ccc([N+](=O)[O-])cc1,inactive,inactive,inactive,inactive,30.8 µM (active),inactive,inactive,inactive,inactive,inactive,inactive,inactive,inactive,inactive,inactive,inactive,inactive,inactive,,inactive
CC(C)=CCCC(C)C=O (stereo not drawn),inactive,inactive,inactive,inactive,inactive,inactive,inactive,inactive,inactive,inactive,inactive,inactive,,inactive,inactive,inactive,inactive,inactive,inactive,
Cc1ccc(NC=O)c(C)c1,inactive,inactive,inactive,inactive,inactive,inactive,inactive,inactive,inactive,inactive,inactive,,inactive,inactive,inactive,inactive,inactive,inactive,inactive,inactive
O=C(O)c1ccc(O)c(O)c1,inactive,inactive,inactive,inactive,inactive,inactive,inactive,inactive,inactive,inactive,inactive,,inactive,inactive,inactive,inactive,inactive,inactive,inactive,inactive
CCCCCCCCCCCCSC#N,inactive,inactive,inactive,inactive,inactive,inactive,inactive,inactive,inactive,inactive,inactive,inactive,inactive,inactive,inactive,,inactive,inactive,inactive,inactive
CC1(C)CC(O)CC(C)(C)N1[O],inactive,inactive,inactive,inactive,inactive,inactive,inactive,inactive,inactive,inactive,inactive,inactive,inactive,inactive,inactive,inactive,inactive,inactive,inactive,inactive
Cc1ccccc1CCO,inactive,inactive,inactive,inactive,inactive,inactive,inactive,inactive,inactive,inactive,inactive,inactive,inactive,inactive,,inactive,inactive,inactive,,inactive
O=C(OCCOCCOCCOC(=O)c1ccccc1)c1ccccc1,inactive,inactive,inactive,inactive,inactive,inactive,inactive,inactive,inactive,inactive,inactive,inactive,inactive,inactive,inactive,inactive,inactive,inactive,inactive,inactive
O=C1OC(=O)C2CC=CCC12 (stereo not drawn),inactive,inactive,inactive,inactive,inactive,inactive,inactive,inactive,inactive,inactive,inactive,inactive,inactive,inactive,inactive,,inactive,inactive,inactive,inactive
C/C(=C(\CCO)SS/C(CCO)=C(\C)N(C=O)Cc1cnc(C)nc1N)N(C=O)Cc1cnc(C)nc1N,inactive,inactive,inactive,inactive,inactive,inactive,inactive,inactive,inactive,inactive,inactive,inactive,inactive,inactive,inactive,inactive,inactive,inactive,,inactive
CC(COc1ccccc1)NC(C)C(O)c1ccc(O)cc1 (stereo not drawn),inactive,inactive,inactive,inactive,inactive,inactive,inactive,inactive,inactive,inactive,inactive,inactive,inactive,inactive,inactive,,inactive,inactive,inactive,inactive
